High-throughput results: PubChem BioAssay, National Center for Advancing Translational Sciences (NCATS)
TDP1 cell noCPT = qHTS for Inhibitors of human tyrosyl-DNA phosphodiesterase 1 (TDP1): qHTS in cells in absence of CPT; Potency, µM (highest dose often 46.2 µM), actives largely listed as inhibitors; hit rate 15% among 420,000; AID 686978, 2013; DT40 Tdp1-/- hTDP1 cells, no CPT, ATP luminescence, 48 h; further: nearly all actives have a fitted effect of over 55% in size
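No-CPT arm: Tdp1-/-;hTDP1 DT40 cells (400/well) plus compounds, incubated ≥48 hr at 37 °C. Readout CellTiter-Glo luminescence.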
HepG2 tox-1 = qHTS for Inhibitors of TGF-b: Cytotox Counterscreen | HepG2 CAGA-GFP viability, ATP luminescence, 18 h | Potency, µM (titrated, usually from 46.1 µM), actives largely listed as cytotoxic | hit rate 0.76% among 410,000 | AID 588856, 2011
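CellTiter-Glo luminescence gave cytotoxicity after 18 hours at 37 degrees C. The cells were HepG2 CAGA-GFP in 1% FBS DMEM, stimulated with 500 pg/mL TGF-beta after compound addition. %Activity was normalised to no-cell wells (complete cell-killing) and DMSO (no toxicity), and curves were fitted and classified.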
ASM inhibitor = Inhibitors of Secretory Acid Sphingomyelinase (S-ASM): qHTS; placental ASM, HMU-PC fluorogenic substrate, 60 min; Potency, µM (top dose mostly 57.5 µM), most hits filed as inhibitors; hit rate 0.006% among 340,000
Target sequence (P17405 47-631 limits assumed): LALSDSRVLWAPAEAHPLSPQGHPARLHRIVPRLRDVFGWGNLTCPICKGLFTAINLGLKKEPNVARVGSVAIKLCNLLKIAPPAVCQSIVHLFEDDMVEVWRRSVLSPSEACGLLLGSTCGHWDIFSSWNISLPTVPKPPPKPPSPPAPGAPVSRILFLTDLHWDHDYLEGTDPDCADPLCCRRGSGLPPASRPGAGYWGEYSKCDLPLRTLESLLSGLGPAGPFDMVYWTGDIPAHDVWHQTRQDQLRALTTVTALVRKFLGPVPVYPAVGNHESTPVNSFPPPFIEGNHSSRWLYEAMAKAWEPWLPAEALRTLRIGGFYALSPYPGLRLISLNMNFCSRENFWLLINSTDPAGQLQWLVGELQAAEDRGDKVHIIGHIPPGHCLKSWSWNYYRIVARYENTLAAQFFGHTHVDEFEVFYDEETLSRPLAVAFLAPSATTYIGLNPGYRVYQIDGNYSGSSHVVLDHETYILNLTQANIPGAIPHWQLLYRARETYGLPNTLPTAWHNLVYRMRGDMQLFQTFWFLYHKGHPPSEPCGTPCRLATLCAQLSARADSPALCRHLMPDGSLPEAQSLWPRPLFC
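Human placenta-derived ASM enzyme was preincubated with compound for 10 minutes at room temperature, then given fluorogenic substrate HMU-PC0 (9 uM final) for 60 minutes at 37 °C; a pH 10 stop preceded fluorescence reading at Ex 386/Em 447 nm.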
IL1B secr inh = qHTS for Inhibitors of Inflammasome Signaling: IL-1-beta AlphaLISA Primary Screen | activity change, % at 57.5 µM | THP-1 LPS/ATP IL-1B secretion, AlphaLISA, 16 h; active compounds read low | hit rate 4.7% among 360,000; in the data active means activity change below about -50%; inconclusive means mostly about -30% to -49%
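Secreted IL-1B measured by AlphaLISA bead assay after 16 h compound exposure of THP-1 cells; compounds (final up to 57.5 uM) added 1 h before LPS (250 ng/mL) and ATP (1.25 mM) stimulation; lower signal means less secretion.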
TGFb inhibitor = qHTS for Inhibitors of TGF-b; hit rate 1.2% among 410,000; HepG2 CAGA-GFP TGF-b/SMAD3 reporter, GFP fluorescence, 18 h; TGF-beta stimulated, 500 pg/mL final; Potency, µM (highest dose often 46.1 µM), hits mostly inhibitors; further: nearly all actives have a fitted effect of over 65% in size
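GFP signal (ex488/em500-530) from TGF-beta-stimulated HEPG2 CAGA-GFP cells, 500 pg/mL final, 18 h at 37 degrees C in DMEM plus 1% FBS, normalized to unstimulated and DMSO-stimulated controls.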
DT40 TDP1 CPT = qHTS for Inhibitors of human tyrosyl-DNA phosphodiesterase 1 (TDP1): qHTS in cells in presence of CPT | hit rate 12% among 420,000 | Potency, µM (titrated, usually from 46.2 µM), usual class: inhibitors | chicken DT40 Tdp1-/-;hTDP1 cells + 20 nM CPT, ATP luminescence, 48 h | AID 686979, 2013; further: nearly all actives have a fitted effect of over 55% in size
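Cell growth measured by CellTiter-Glo luminescence after a minimum 48 h, 37 C compound exposure with 20 nM CPT in Tdp1-knockout DT40 cells stably expressing hTDP1, seeded 400/well; qHTS titration format.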
TGFb confirm = qHTS for Inhibitors of TGF-b: Confirmation of Cherry Picks. Potency, µM (highest dose often 46.1 µM), most hits filed as inhibitors. shares compounds with TGFb inhibitor. HepG2 CAGA-GFP TGF-b reporter, GFP fluorescence, 18 h; cells stimulated with TGF-beta, 500 pg/mL. hit rate 63% among 1,600; further: nearly all actives have a fitted effect of over 65% in size
HepG2 tox-2 = qHTS for Inhibitors of TGF-b: Cytotox Counterscreen for Cherry Picks. shares compounds with TGFb inhibitor. HepG2 CAGA-GFP viability, ATP luminescence, 18 h; cells stimulated with TGF-beta, 500 pg/mL. Potency, µM (highest dose often 46.1 µM), usual class: inhibitors. hit rate 27% among 1,600; further: nearly all actives have a fitted effect of over 70% in size
TGFb CCL64 inh = qHTS for Inhibitors of TGF-b: CCL64 Cells Orthogonal Assay for Cherry Picks; shares compounds with TGFb inhibitor; CCL64 CAGA-GFP reporter, TGF-b stimulated, GFP fluorescence, 18 h; Potency, µM (series often up to 46.1 µM), hits mostly inhibitors; hit rate 41% among 1,600; AID 720536, 2013; further: nearly all actives have a fitted effect of over 65% in size
TGFb COP inh = qHTS for Inhibitors of TGF-b: Hit Validation in HepG2 Cells using COP promoter. shares compounds with TGFb inhibitor. HepG2 COP-GFP TGF-b reporter, GFP fluorescence, 18 h; cells stimulated by added recombinant TGF-beta. Potency, µM (top dose mostly 46.1 µM), hits mostly inhibitors. hit rate 3% among 1,600. AID 720537, 2013; further: nearly all actives have a fitted effect of over 70% in size
Of the large screens only hits and unclear results are named; the others gave an inactive call (follow-up assays come after a bar, where shown). Sampled rows, rich in hits. Any-hit rate of the full collection: about 19%. Unless noted, the call rests on the fitted dose curve; in most records, active means well fitted curve in the direction sought with a large enough effect; inconclusive means small, poorly fitted or top-dose-only effect, or another doubt; inactive means no such curve, though single readings can be large; an effect the other way counts as inactive or inconclusive.

COc1cc(NC(=O)COC(=O)CCc2cc(OC)c(OC)c(OC)c2)cc(OC)c1	none
CC1CCCCN1C(=O)c1cc(S(=O)(=O)N2CCOCC2)ccc1Cl (stereo not drawn)	none
O=C(COc1ccccc1)N[C@@H]1c2ccccc2CC[C@H]1OCc1ccccc1	TDP1 cell noCPT 25.9µM, TGFb inhibitor 15.8µM, DT40 TDP1 CPT inconclusive | TGFb confirm inconclusive | HepG2 tox-2 inconclusive | TGFb CCL64 inh 18.4µM | TGFb COP inh inactive
Cn1c(-c2cccc([N+](=O)[O-])c2)cnc1NCc1cccc([N+](=O)[O-])c1	TDP1 cell noCPT inconclusive, DT40 TDP1 CPT inconclusive
O=C(NC(=S)Nc1ccc([N+](=O)[O-])cc1O)C1CCCCC1	IL1B secr inh inconclusive, TGFb inhibitor 11µM | TGFb confirm 16µM | HepG2 tox-2 inconclusive | TGFb CCL64 inh inactive | TGFb COP inh inactive
CC(=O)c1cn(CC(=O)Nc2c(C)cccc2C)c2ccccc12	TDP1 cell noCPT 8.2µM, TGFb inhibitor inconclusive, DT40 TDP1 CPT 10.3µM | TGFb confirm inconclusive | HepG2 tox-2 inactive | TGFb CCL64 inh inactive | TGFb COP inh inactive
O=C(Nc1ccc2oc(-c3ccncc3)nc2c1)c1ccc([N+](=O)[O-])o1	TDP1 cell noCPT 5.8µM, IL1B secr inh -91, TGFb inhibitor 5.6µM, DT40 TDP1 CPT 2.9µM | TGFb confirm 6.5µM | HepG2 tox-2 inconclusive | TGFb CCL64 inh inconclusive | TGFb COP inh inactive
O=C(/C(=N\Nc1ccc([N+](=O)[O-])cc1)Sc1nnnn1-c1ccccc1)c1ccccc1	TDP1 cell noCPT inconclusive, TGFb inhibitor 7.9µM, DT40 TDP1 CPT inconclusive | TGFb confirm inconclusive | HepG2 tox-2 23µM | TGFb CCL64 inh 21µM | TGFb COP inh inactive
N#Cc1cc2c(nc1SCC(=O)Nc1sc3c(c1C#N)CCC3)CCCCC2	DT40 TDP1 CPT inconclusive
Cc1ccc(S(=O)(=O)N2CCCCC2)cc1NC(=O)C1CCCO1 (stereo not drawn)	none
COc1sc(SC)cc1/C=N/NC(=O)c1ccncc1	none
CN(C)CCN(C)C1CN(Cc2ccc(F)cc2)S(=O)(=O)C1 (stereo not drawn)	TGFb inhibitor inconclusive (no result: ASM inhibitor) | TGFb confirm inactive | HepG2 tox-2 inactive | TGFb CCL64 inh inactive | TGFb COP inh inactive
CC1=C(CO)C(=O)OC([C@@H](C)C2CC[C@H]3C4C[C@H]5O[C@]56[C@@H](O)C=CC(=O)[C@]6(C)C4CC[C@]23C)C1 (stereo partly drawn)	TDP1 cell noCPT 1.3µM, IL1B secr inh -107, TGFb inhibitor 2.8µM, DT40 TDP1 CPT 1.5µM | TGFb confirm 0.58µM | HepG2 tox-2 2.3µM | TGFb CCL64 inh 1.2µM | TGFb COP inh inconclusive
Cc1nc(N2N=C3/C(=C/c4ccc(F)cc4)CCCC3C2c2ccc(F)cc2)sc1C(=O)N(C)C (stereo not drawn)	TDP1 cell noCPT 29.1µM, TGFb inhibitor 12.6µM, DT40 TDP1 CPT inconclusive | TGFb confirm 23.1µM | HepG2 tox-2 inconclusive | TGFb CCL64 inh inconclusive | TGFb COP inh inactive
Cc1cc(Cl)ccc1N=c1ssnc1Cl	TDP1 cell noCPT 16.4µM, IL1B secr inh inconclusive, TGFb inhibitor 7.94µM, DT40 TDP1 CPT 13µM | TGFb confirm 23.1µM | HepG2 tox-2 inconclusive | TGFb CCL64 inh inconclusive | TGFb COP inh inactive
NC(N)=NC1=NC(=O)C(Cc2ccccc2)S1 (stereo not drawn)	none
CC(C)CC(COCc1cccc(Cl)c1)N1CCN(C(=O)c2ccc(C(F)(F)F)cc2)CCC1=O (stereo not drawn)	TDP1 cell noCPT 16.4µM, IL1B secr inh inconclusive, TGFb inhibitor 10µM, DT40 TDP1 CPT inconclusive | TGFb confirm 18.4µM | HepG2 tox-2 inactive | TGFb CCL64 inh inconclusive | TGFb COP inh inactive
Cc1ccnc(SCC(=O)N2CCN(c3cccc(Cl)c3)CC2)n1	TDP1 cell noCPT inconclusive
O=S(Cc1ccc(Br)cc1)Cc1nnc(SCc2ccc(Br)cc2)n1-c1ccccc1 (stereo not drawn)	TDP1 cell noCPT 10µM, IL1B secr inh -58, TGFb inhibitor 8.9µM, DT40 TDP1 CPT 12µM | TGFb confirm 21µM | HepG2 tox-2 inconclusive | TGFb CCL64 inh inconclusive | TGFb COP inh inactive
CC(=O)c1ccc(Nc2nc(-c3ccccc3)nc3ccccc23)cc1	TDP1 cell noCPT 20.6µM, IL1B secr inh -60.0, DT40 TDP1 CPT inconclusive | TGFb confirm inactive | HepG2 tox-2 inactive | TGFb CCL64 inh inactive | TGFb COP inh inactive
O=C(CC1(O)C(=O)Nc2ccccc21)c1ccc2c(c1)OCO2 (stereo not drawn)	none
C[C@@H](C(=O)NCCc1ccccc1)N1C(=O)N2CCc3c([nH]c4ccccc34)[C@@]2(C)C1=O	TDP1 cell noCPT inconclusive, TGFb inhibitor 10µM, DT40 TDP1 CPT 18µM | TGFb confirm 16µM | HepG2 tox-2 inconclusive | TGFb CCL64 inh inconclusive | TGFb COP inh inactive
O=[N+]([O-])c1ccc(NC(=S)NCCc2ccc(Cl)cc2)cc1	TDP1 cell noCPT 5.2µM, HepG2 tox-1 11µM, IL1B secr inh -55, TGFb inhibitor 6.3µM, DT40 TDP1 CPT 2.3µM | TGFb confirm 15µM | HepG2 tox-2 21µM | TGFb CCL64 inh 4.6µM | TGFb COP inh inactive
